Luciferase inh: blocks purified firefly luciferase enzyme activity; P08659; purified P. pyralis luciferase, luminescence, biochemical; Potency, µM (titrated, usually from 115 µM), hits mostly inhibitors; 76,000 compounds, 2.5% hits; AID 1347043; also: nearly all actives have a fitted effect of over 65% in size
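Biochemical qHTS: compound (6-point titration) added to 10uM D-luciferin plus 10uM ATP in Tris acetate pH 7.5 buffer with Mg, Tween-20 and BSA, then purified enzyme at 10nM; light output imaged.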
HEK cytotox: kills HEK 293 cells; HEK 293 viability, ATP luminescence (CellTiter-Glo), 48-72 h; Potency, µM (titrated, usually from 115 µM), without a hit: at the top dose activity change, negative = cytotoxicity, hits mostly inhibitors; 94,000 compounds, 6.6% hits; also: nearly all actives have a fitted effect of over 60% in size
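250 HEK 293 cells/well; compound by pintool; incubated 48 or 72 hr at 37 degree Celsius; CellTiter-Glo added, 10 min RT, luminescence imaged.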
hNpr1 antagonist: human Npr1 receptor antagonism; AID 1347048; 76,000 compounds, 1.6% hits; Potency, µM (highest dose often 46.3 µM), inactives show top-dose activity change, negative = inhibition, usual class: inhibitors; HEK293 hNpr1 GloSensor cGMP, ANP-stimulated luminescence; P16066; calls by dose curve; also: nearly all actives have a fitted effect of over 60% in size
Target sequence (P16066 whole entry, looked up): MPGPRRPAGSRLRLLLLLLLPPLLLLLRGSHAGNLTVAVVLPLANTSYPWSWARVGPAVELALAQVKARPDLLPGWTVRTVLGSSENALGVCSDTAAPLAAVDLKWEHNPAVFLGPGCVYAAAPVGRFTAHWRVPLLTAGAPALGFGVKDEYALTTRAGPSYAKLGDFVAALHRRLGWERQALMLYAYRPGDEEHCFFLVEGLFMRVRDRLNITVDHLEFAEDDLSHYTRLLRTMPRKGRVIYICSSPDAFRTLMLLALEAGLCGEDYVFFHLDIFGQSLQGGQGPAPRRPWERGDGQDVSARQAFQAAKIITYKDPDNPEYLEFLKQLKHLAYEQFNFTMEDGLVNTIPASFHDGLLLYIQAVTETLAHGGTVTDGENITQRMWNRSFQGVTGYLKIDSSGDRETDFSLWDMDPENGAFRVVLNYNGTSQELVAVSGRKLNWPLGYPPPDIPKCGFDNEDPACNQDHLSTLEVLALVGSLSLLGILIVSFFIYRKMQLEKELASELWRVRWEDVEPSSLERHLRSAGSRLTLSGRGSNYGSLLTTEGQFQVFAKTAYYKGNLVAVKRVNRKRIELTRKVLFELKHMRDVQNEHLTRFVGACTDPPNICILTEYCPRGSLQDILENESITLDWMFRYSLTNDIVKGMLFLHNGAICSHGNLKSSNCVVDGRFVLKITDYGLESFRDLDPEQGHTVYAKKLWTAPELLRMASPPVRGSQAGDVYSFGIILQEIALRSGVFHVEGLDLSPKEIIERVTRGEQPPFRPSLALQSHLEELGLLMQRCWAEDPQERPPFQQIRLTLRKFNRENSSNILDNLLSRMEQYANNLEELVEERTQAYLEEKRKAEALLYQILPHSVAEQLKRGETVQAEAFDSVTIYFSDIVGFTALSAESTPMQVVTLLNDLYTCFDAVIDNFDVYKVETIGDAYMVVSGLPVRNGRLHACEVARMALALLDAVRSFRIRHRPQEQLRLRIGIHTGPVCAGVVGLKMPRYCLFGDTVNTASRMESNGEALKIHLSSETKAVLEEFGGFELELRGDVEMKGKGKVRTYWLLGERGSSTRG
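HEK293 cells stably expressing human Npr1 and cGMP GloSensor pGS-40F, loaded 2 h with 2% GloSensor reagent, given compound 30 min at room temperature. Luminescence read before and 20 min after 0.1 nM hNppA.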
3T3 cytotox: cytotoxic compounds in NIH 3T3 cells; NIH 3T3 viability, CellTiter-Glo ATP luminescence, 48-72 h; Potency, µM (series often up to 96.7 µM), for inactives: top-dose activity change, negative = cytotoxicity, hits mostly inhibitors; 94,000 compounds, 4.3% hits; also: nearly all actives have a fitted effect of over 55% in size
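Luminescent ATP readout (CellTiter-Glo, 10 min RT) after 48 or 72 hr compound exposure of NIH 3T3 cells seeded at 400 cells/well in 1536-well format; quantitative HTS.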
* marks the source's active call; other numbers are inactive results; i = inactive; ? = inconclusive; / = not tested or not shown; ! = not active in a repeat; [ ] = dose if it differs, or a comment. Shown are actives, neighbours in structure and some others; about 11% of the full set was active somewhere. Unless noted, calls follow the shape of the dose curve; as a rule, active = well fitted curve in the direction sought with a large enough effect; inconclusive = small, poorly fitted or top-dose-only effect, or another doubt; inactive = no such curve, though single readings can be large; an effect the other way counts as inactive or inconclusive. % is scaled to controls: 0 for no effect and ±100 for the full control effect; potency is read from the fitted curve at half-maximal effect.

SMILES	Luciferase inh	HEK cytotox	hNpr1 antagonist	3T3 cytotox
Cn1ncc2c(C(=O)NC(C)(C)C)cc(-c3ccccc3C(F)(F)F)nc21	/	?	/	-28.5%
CN(C)CCN(C)[C@@H]1[C@H](O)[C@H](CO)O[C@@H]1CN(Cc1ccc(Cl)cc1)Cc1cccc(Cl)c1	i	?	?	28.2µM*
Cc1ccc(C(=O)N[C@H]2CO[C@H]3[C@@H]2OC[C@@H]3n2cc(CC3CCCCC3)nn2)cc1	i	?	-4.1%[70.6 µM]	35.5µM*
O=C(c1cccc(Cl)c1)N1CCCC(C(=O)N2CCC(c3nc4ncccc4[nH]3)CC2)C1 (centres undefined)	/	-9.0%	/	-26.2%
CC(=O)NC1CCN(Cc2cccc(-c3cccc(C)c3)c2)CC1	/	?	/	100µM*
COc1ccc(CNc2ncnc3c2CN(C2CCCNC2)C(=O)CN3C)cc1OC (centres undefined)	/	4.9%	/	-8.2%
CC(=O)NC1(C)CCN(Cc2ccc(-c3ccccc3OCc3ccccc3)cc2)C1 (centres undefined)	?	31.6µM*	-4.2%[70.6 µM]	31.6µM*
O=C(NC1CCCN(c2cc(-c3ccc(F)cc3)[nH]n2)C1)c1ccccc1Br (centres undefined)	i	?	-18.1%	?
COc1cccc(CN2C(=O)OC3(CCN(Cc4c[nH]c5ccccc45)CC3)C2(C)c2cccnc2)c1 (centres undefined)	i	?	-0.6%	31.6µM*
Cc1ccc(CC(=O)N2CCCN(c3cc(-c4ccccc4)[nH]n3)CC2)cc1	i	50.1µM*	-18.2%	?
O=C(NCCc1ccccc1)C1CCCN(c2nccc(Nc3ccccc3F)n2)C1 (centres undefined)	/	?	/	22.4µM*
COc1ccc(-c2onc(C)c2C(=O)NCCc2ccc(F)cc2)cc1	i	?	-6.7%	-21.8%
Cc1cccc2nc(CNC(=O)c3cc(COc4ccc(F)cc4F)on3)cn12	i	?	4.3%	31.6µM*
CNC(=O)c1cc(-c2ccc([S+](C)(=O)[O-])cc2)cc2c1OCCN2Cc1cccnc1	i	-22.8%[172 µM]	-3.7%[70.6 µM]	8.91µM*
COc1ccc(C(=O)NC[C@H]2Cn3c(-c4ccc(F)cc4)cnc3CO2)cc1	i	?	?	?
Cc1cc(NC(=O)c2ccc3c(c2)N(C)C2CCCCN2C3=O)ccc1Cl (centres undefined)	25.1µM*	?	-1.1%	-24.5%
Clc1cccc(-c2ccc(CNc3ncncn3)o2)c1	?	31.6µM*	?	?
COc1ccc(-c2c(C(=O)NC(C)C)nc3sccn23)cc1	/	-3.7%	/	-15.2%
Cc1ccccc1C(=O)N1CCC(N2C(=O)c3c(c(C)nn3-c3ccccc3)C2C)CC1 (centres undefined)	/	44.7µM*	/	?
Cc1noc2c(N(C)C)cc(-c3cccc(C(F)(F)F)c3)nc12	i	-12.9%[172 µM]	-23.9%[70.6 µM]	?
O=C(c1ccccc1Cl)N1CCN(C(=O)c2nc3cccnc3n(C3CC3)c2=O)CC1	/	-5.7%	/	-6.2%
CCOc1cccc(CN2CCOc3ccc(C(=O)NCc4ccccc4F)cc3C2)c1	i	?	-10.2%	?
OC[C@@H]1O[C@H](CN(Cc2cccc(Cl)c2)Cc2cccc(Cl)c2)[C@H](N2CCN(c3ccccn3)CC2)[C@@H]1O	i	?	3.5%	?
Cn1ncc(CN2CCc3[nH]cnc3C2c2cccc(C#N)c2)c1C1CC1 (centres undefined)	i	-5.5%	-4.6%	-18.8%
COc1cccc(CNC(=O)CN2C(=O)NC(c3ccc(Cl)cc3)C3=C2COC3=O)c1OC (centres undefined)	i	?	-1.5%	?
SMILES	Luciferase inh	HEK cytotox	hNpr1 antagonist	3T3 cytotox
O=C(Nc1cc(-c2ccccn2)nn1-c1ccccc1)c1ccc(F)cc1	/	2.4%	/	-19.3%
CCCc1nc(C(=O)NCc2ccc(-n3ccnc3C)cc2)cs1	i	20µM*	-26.7%	?
CCOc1ccc(NC(=O)c2nnn3cc(C)[nH]c(=O)c23)cc1	?	3.2%	-3.5%	-8.0%
COc1ccc(-c2ccc(C(=O)N3CCN([S+](=O)([O-])c4cccs4)CC3)cc2)nn1	/	?	/	-25.1%
COc1ccc(-c2ccc(C(=O)N3CCC(C#N)CC3)cc2)nn1	/	?	/	-25.0%[138 µM]
COc1ccc(C(=O)N2CCCC(n3cc(-c4nc(C(C)C)no4)nn3)C2)cn1 (centres undefined)	i	-3.6%	-0.4%	-23.4%
CN1CCC(Cn2ccc3c(N4CCOCC4)nc(-c4cccc(N5CCOCC5)c4)cc32)CC1	i	?	-1.0%	31.6µM*
CC(=O)N1CCN(C[C@@H]2C=C(C)[C@H](Cc3nnc(-c4ccncc4)o3)C[C@H]2C(C)C)CC1	i	?	-4.6%[70.6 µM]	-24.3%[174 µM]
Cc1ccc(-c2noc([C@@H]3CCCN3C(=O)c3ccc(C(C)C)cc3)n2)cc1	?	?	3.7%	?
Cc1ccsc1C(=O)N1CCC2(CC1)N=C(c1ccc(Cl)cc1)NO2	i	?	?	?
Clc1cc(NCc2cccs2)n2nccc2n1	i	39.8µM*	?	?
O=C(NCc1ccccc1)N1CCc2nnc(C3CC3)n2CC1	/	0.7%	/	i
COc1ccccc1-c1ccc(CN2CCCCC2C(=O)NC2CCCC2)cc1 (centres undefined)	/	35.5µM*!	/	?
O=C(c1ccccc1)N1CCC2(CC1)CC(N(Cc1ccc(F)cc1)C1CC1)CCO2 (centres undefined)	i	44.7µM*	-21.8%	?
CN1CCN(c2ccc(-c3noc([C@@H]4CCCN4C4CCCCC4)n3)cn2)CC1	i	79.4µM*	1.8%[70.6 µM]	79.4µM*
COc1cc2c(cc1OC)C(CNC(=O)c1ccc(C)cc1)N(C(=O)NC(C)C)CC2 (centres undefined)	i	39.8µM*	-1.4%	-2.9%
COc1cc(F)ccc1-c1cc(C(=O)NCc2c(C)cc(C)[nH]c2=O)c2c(c1)N(C(C)C)CCO2	i	44.7µM*	0.4%	39.8µM*
CCN1c2cc(C(=O)N3CCN(c4ccc(F)cc4)CC3)ccc2C(=O)N2CCCCC21 (centres undefined)	i	44.7µM*	7.2%	-22.5%
COc1cccc(-c2cc(-c3c(C)noc3C)c3cncn3c2)c1	i	?	-15.1%[70.6 µM]	39.8µM*
CC1(C)CNC(=O)c2nc(CCSCc3ccco3)[nH]c2C1	i	0.3%	-1.1%	0.1%
Cc1noc(-c2cccc(F)c2)c1C(=O)NCc1cccc2ccccc12	i	?	1.1%	-16.7%
Cc1cccc(-c2cccc(CN3CCC(NC(=O)c4ccccc4)CC3)c2)c1	/	35.5µM*	/	25.1µM*
